This is one part of the list. Inconclusive results are not listed. Active and inactive are the calls of the source. Calls follow the shape of the dose curve; as a rule, active = well fitted curve in the direction sought with a large enough effect; inconclusive = small, poorly fitted or top-dose-only effect, or another doubt; inactive = no such curve, though single readings can be large or run the other way.

The nature of this test: Inhibitors of DNA Polymerase Beta: Hit Validation in HIV-RT Assay. The conditions noted are these: HIV-1 RT polymerase activity, counter-screen; series mostly up to 57.1 µM; activity % (negative = inhibition, positive = activation): at the top concentration. The source says: The base excision repair system in human cells is a target for therapeutic modulation of the response to irradiation treatment and DNA-damaging drugs. A key enzyme in this system is the bi-functional DNA polymerase known as DNA polymerase beta (pol b). […] Using an integrated approach involving discovery of small molecule probes for pol b via qHTS and validation by crystallography and kinetics along with cell-based validation experiments, we will test the hypothesis that base excision repair can be strategically modulated in human cells by targeting pol b. Thus, we anticipate the pol b-specific probes emerging from this research will serve as starting points in the development of clinical agents for use in down regulation of DNA base excision repair during therapeutic interventions against cancer.
After the completion of the qHTS against the Molecular Libraries Small Molecular Repository (MLSMR), cherry picked compounds were confirmed in the primary qHTS pol beta assay and further characterized in several follow-up assays. To avoid compound promiscuity, we selected a completely unrelated viral polymerase to polymerase beta, HIV reverse transcriptase(RT) as a counter screen. There are distinct differences between the two polymerases, such as source of host and HIV RT is responsible for transcribing the virus' single stranded RNA into double-stranded DNA after entry into its host cell. […] To us, a favorable outcome in this assay is inactivity.
NIH Chemical Genomics Center [NCGC]
NIH Molecular Libraries Probe Centers Network [MLPCN]
Assay Submitter (PI): Samuel Wilson, National Institute of Environmental Health Sciences (NIEHS), NIH
A stepwise description of the 1536-well assay is shown in next Table. Three microliters of reagents (buffer in column 3 and 4 as negative control and 10 nM Pol beta in columns 1, 2, and 5-48) was dispensed into 1,536-well black solid-bottomed plate. Compounds (23 nL) were transferred via Kalypsys pin tool equipped with 1536-pin array (10 nL slotted pins, V&P Scientific, San Diego, CA). The plates were incubated for 15 min at room temperature, and 1 uL substrate (50 nM final concentration) were added to start the reaction and immediately read at 0 min read on Viewlux reader. The plate were further incubated for 10 min at room temperature, and then read on Viewlux again. Throughout the screen, reagent bottle and all liquid lines were chilled and made light-tight to minimize reagent degradation. All screening operations were performed on a fully integrated robotic system (Kalypsys, San Diego, CA) containing one RX-130 and two RX-90 anthropomorphic robotic arms (Staubli, Duncan, SC). Library plates were screened starting from the lowest and proceeding to the highest concentration, and a double-dipping step of the highest concentration was required to access higher concentrations of compounds. Vehicle-only plates, with DMSO being pin-transferred to the entire column 5-48 compound area, were inserted uniformly at the beginning and the end of each library in order to monitor for and record any shifts in the background, which can be affected by reagent dispensers or loss in enzyme activity overtime. Screening data were corrected, normalized, and concentration-effect relationships were derived by using publicly-available curve fitting algorithms developed in-house (http://ncgc.nih.gov/pub/openhts). A four parameter Hill equation was fitted to the concentration-response data by minimizing the residual error between the modeled and observed responses.
For `Cc1ccc(C(=O)Oc2coc(CSc3nnc(NC(=O)c4cccs4)s3)cc2=O)cc1C`, the “activity % (negative = inhibition, positive = activation)” value was 30% (inactive).

As for `Cc1c(CCC(=O)O)c(=O)oc2c(C)c(OCc3ccccc3Cl)ccc12`, the “activity % (negative = inhibition, positive = activation)” value was 31.4% (inactive).

For the compound `COc1ccc(Cc2nnc(NC(=O)Cc3cccs3)s2)cc1`, the “activity % (negative = inhibition, positive = activation)” value was 26.1% (inactive).

For `COc1cc([C@H](Cc2ccccc2)NC(C)=O)oc(=O)c1`, the “activity % (negative = inhibition, positive = activation)” value is -11.1% (inactive).

For `Cc1ccc2nc(-c3ccncc3)cc(C(=O)Nc3ccc(OC(F)F)cc3)c2c1`, the “activity % (negative = inhibition, positive = activation)” value was 31.2% (inactive).

In the case of `O=C(c1cc2c(s1)CCC2)N1CCN(c2ccccc2)CC1`, the “activity % (negative = inhibition, positive = activation)” value was 32.1% (inactive).

Regarding `O=C(Nc1ccc(S(=O)(=O)Nc2nccs2)cc1)c1cc(-c2ccncc2)nc2ccccc12`, the “activity % (negative = inhibition, positive = activation)” value was 20.5% (inactive).

(Values after PubChem BioAssay AID540301 (National Center for Advancing Translational Sciences (NCATS), 2011).)
